Screening results (PubChem)
TRPV1 ag: HTS Assay for Compounds that Act as Agonists of the Vanilloid Receptor 1. Transient receptor potential cation channel subfamily V member 1 (Homo sapiens), Q8NER1. TRPV1-expressing cells, Fluo-8 calcium influx, agonist mode. activation, % at 8.33 µM. 320,000 compounds, 0.19% hits; in the data active means activation above about 80%; inconclusive means between about 30% and that limit; further: 0% is about no effect
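Fluo-8 calcium influx in TRPV1-expressing cells, kinetic read (ex 480/em 520 nm). Compound added and read 3 min for agonist activity, followed by capsaicin at EC20 final and 2 min further read for enhancement.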
RGS4 inh: Inhibitors of Regulator of G Protein Signaling (RGS) 4: qHTS; AID 504845, 2011; Regulator of G-protein signaling 4 (Homo sapiens), P49798; 390,000 compounds, 0.039% hits; Transcreener GDP fluorescence polarization, RGS4-accelerated GTP hydrolysis; Potency, µM (titrated, usually from 114 µM), inactives show at the highest dose activity change, negative = inhibition, actives largely listed as inhibitors; further: potency means the concentration at half of the fitted maximal effect; on the % scale 0 is the no-effect control and ±100 the full control effect; nearly all actives have a fitted effect of over 75% in size
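MLSMR compounds (23 nl, pin-transferred) preincubated 10 min at room temperature with a 500nM (2x) first reagent, then RGS4 at 900nM (2x) plus Transcreener GDP mix added; fluorescence polarization (620/688 nm) read before and after 90 min at 30 °C.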
AT treatment: qHTS Assay for Identifying a Potential Treatment of Ataxia-Telangiectasia; F2112 A-T fibroblasts, KAP-1 phosphorylation AlphaLISA; neocarzinostatin DNA damage 30 min before lysis; Potency, µM (series often up to 57.5 µM), for inactives: at the top dose activation, usual class: activators; 320,000 compounds, 0.19% hits; AID 485349, 2010; further: potency means the concentration at half of the fitted maximal effect; % of control where 0% means no effect; nearly all actives have a fitted effect of over 45% in size
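ATM-like activity read as KAP-1 phosphorylation via AlphaLISA donor/acceptor antibody pairs after lysis and 6 hr at 25C. Cells were ATM-null patient fibroblasts (F2112, hTERT), dosed 60 min, then exposed to the DSB inducer NCS for 30 min.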
TRPML1 blocker: qHTS for Inhibitors of the Human Mucolipin Transient Receptor Potential 1 (TRPML1); AID 624415, 2012; activity change, negative = inhibition, % (test concentration not listed); 390,000 compounds, 0.02% hits; TRPML1-inducible cells, Ca2+ dye fluorescence, FDSS; hits give low values; inhibition of EC80 agonist-evoked calcium signal; Mucolipin-1 (Homo sapiens), Q9GZU1; in the data active means activity change below about -50%; inconclusive means between about -30% and that limit;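 further: stimulus is agonist 54-4 at its EC80 concentration; on the % scale 0 is the no-effect control and ±100 the full control effect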
Target sequence (Q9GZU1 whole entry, looked up): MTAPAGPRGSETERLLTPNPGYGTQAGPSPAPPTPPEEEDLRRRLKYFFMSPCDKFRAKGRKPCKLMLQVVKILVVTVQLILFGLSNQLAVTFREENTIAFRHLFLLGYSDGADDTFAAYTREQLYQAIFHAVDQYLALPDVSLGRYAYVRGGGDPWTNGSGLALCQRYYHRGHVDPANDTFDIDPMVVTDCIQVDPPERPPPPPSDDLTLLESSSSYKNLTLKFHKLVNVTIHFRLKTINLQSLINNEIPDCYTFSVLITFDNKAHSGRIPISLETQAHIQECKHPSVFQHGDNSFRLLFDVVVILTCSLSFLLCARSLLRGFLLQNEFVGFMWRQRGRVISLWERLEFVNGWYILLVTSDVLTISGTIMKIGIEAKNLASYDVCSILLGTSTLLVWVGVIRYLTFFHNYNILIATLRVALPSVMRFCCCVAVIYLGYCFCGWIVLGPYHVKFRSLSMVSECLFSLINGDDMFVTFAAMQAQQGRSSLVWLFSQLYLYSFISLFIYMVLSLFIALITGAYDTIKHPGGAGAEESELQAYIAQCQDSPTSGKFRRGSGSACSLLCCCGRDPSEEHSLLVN
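Calcium fluorescence in TRPML1-DL cells induced overnight with Tet: a 110 s read after compound pin addition, then a 110 s antagonist read after challenge with 54-4 at 4 uM final (EC80).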
TRPV1 potentiator: HTS Assay for Compounds that Act as Potentiators of the Vanilloid Receptor 1; Transient receptor potential cation channel subfamily V member 1 (Homo sapiens), Q8NER1; TRPV1-expressing cells, Fluo-8 calcium influx, capsaicin EC20 potentiation; potentiation, % at 8.33 µM; 320,000 compounds, 0.02% hits; AID 540277, 2011; in the data active means potentiation above about 80%; inconclusive means between about 30% and that limit; further: 0% is about no effect
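TRPV1-expressing cells were cultured overnight at 35.5C and loaded with Fluo-8 calcium dye for 40 to 90 min at room temperature. After a 10 s baseline, compound was added and calcium influx was read kinetically for 3 min (ex 480/em 520 nm).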
TRPML1 ag: qHTS for Agonists of the Human Mucolipin Transient Receptor Potential 1 (TRPML1). TRPML1-expressing cells, Ca2+ dye fluorescence, FDSS. Mucolipin-1 (Homo sapiens), Q9GZU1. 410,000 compounds, 0.12% hits. activation, % (test concentration not listed); in the data active means activation above about 50%; inconclusive means mostly about 30% to 49%; further: 0% is about no effect
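Agonist activity was taken from a 110 s kinetic Ca2+ dye read on the FDSS after pinning compounds onto TRPML1-DL cells. The cells were seeded at 1,500/well with Tet inducer, incubated about 16 h, then dye-loaded at room temperature.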
* marks the source's active call; other numbers are inactive results; ? = inconclusive; . = not tested or not shown; ! = not active in a repeat; [ ] = remark or other dose. Shown are actives, neighbours in structure and some others; about 0.5% of the full set was active somewhere. Unless noted, the call rests on the fitted dose curve; in most records, active means well fitted curve in the direction sought with a large enough effect; inconclusive means small, poorly fitted or top-dose-only effect, or another doubt; inactive means no such curve, though single readings can be large; an effect the other way counts as inactive or inconclusive.

SMILES | TRPV1 ag | RGS4 inh | AT treatment | TRPML1 blocker | TRPV1 potentiator | TRPML1 ag
CC(C)c1ccc(CNNC(=O)c2ccccc2)cc1 | 83* | -6% | 7% | 19 | -7 | 0
CC(C)(C)OC(=O)N1CCC(c2c(C(=O)N3CCN(C4CCCCC4)CC3)cnn2-c2ccc(F)cc2)CC1 | 4 | -10% | -1% | -13 | -5 | 0
CCN1/C(=C\C=C2\C(=O)N(C)C(=S)N2C)Sc2ccccc21 | 2 | ? | 2% | 5 | ? | 1
COCCNC(=O)Cc1ccc(F)cc1 | -1 | -6% | 6% | -5 | 8 | 0
CC(C)(C)c1ccc(C(=O)Nc2ccc(NC(=O)c3ccc(Cl)c(Cl)c3)cc2)cc1 | . | -8% | . | 1 | . | -1
CCCCC1=CC2=CC(=O)C(C)(OC(=O)CC)C(=O)C2=CN1CCc1ccccn1 (stereo unspecified) | 0 | 6% | -13% | -54* | -6 | 0
CCOC(=O)c1c(C)[nH]c(C(=O)OCC(=O)N(C)c2c(N)n(Cc3ccccc3)c(=O)[nH]c2=O)c1C | -4 | 7% | -17% | 6 | -12 | 3
O=C(COC(=O)c1cccc(Cl)c1Cl)NC1CCCC1 | -4 | 15% | 18µM* | -8 | 21 | -2
CCOc1ccc(-c2c(C(=O)N/N=C/c3ccc(C)cc3)nnn2-c2nonc2N)cc1 | 0 | -13% | -9% | -15 | 3 | 1
Cc1ccc(NC(=O)c2cc3c(s2)CCCC3)cc1 | 84* | -17% | -16% | 0 | -12 | 1
CN(C(=O)c1cc(C(=O)N(C)c2ccccc2)cc([N+](=O)[O-])c1)c1ccccc1 | 2 | 6% | 40µM* | -8 | 2 | 1
O=[N+]([O-])c1ccccc1/C=C/C=N/n1c(-c2ccccc2F)n[nH]c1=S | 23 | 3% | 25µM* | 11 | -3 | 0
O=C(Cn1ccc2cc(S(=O)(=O)N3CCCC3)ccc21)NCc1ccc(Cl)cc1 | . | 2% | . | -19 | . | 1
CC(C)(C)C(=O)NC(=S)NNC(=O)c1ccc(-c2ccccc2)cc1 | ? | -32% | -6% | 4 | -21 | 80*
CCOC(=O)[C@H]1[C@H]2COc3ccccc3[C@@H]2N2C(=O)c3ccc(C)cc3NC(=O)[C@@]12C | 93* | -12% | 8% | -7 | -4 | 0
CC(=O)OC[C@]12CC[C@H]3[C@@](C)(CC[C@H]4C(C)(C)CCC[C@]34C)[C@@H]1C[C@H](C1=CC(=O)O[C@H]1OC(C)=O)O2 | . | . | 35µM* | . | . | .
Cc1c(C#N)c2ccccc2n1CC(=O)NC(C)c1ccccc1 (stereo unspecified) | 13 | -14% | 7% | -15 | -11 | 1
CC(C)(C)n1nnnc1C(c1ccccc1F)N(Cc1ccco1)CC1CCCO1 (stereo unspecified) | ? | -3% | -5% | 3 | -9 | 66*
CCN(CC)c1ccc(/C=C/c2cc(-c3ccccc3)c3ccccc3n2)cc1 | ? | ? | 11µM* | -19 | 2 | 0
CCOC(=O)c1[nH]c(C)c(C(=O)c2ccc(C)cc2)c1C | 90* | -6% | 3% | 1 | 0 | 2
C=C(C)Cn1c(C)cc(C)c(S(=O)(=O)c2ccc(C)cc2)c1=O | 3 | 11% | 18% | 9 | 2 | 0
CCCCNC(=S)N1CCN(C(c2ccccc2)c2ccccc2)CC1 | 81* | -16% | 4% | 22 | 7 | 1
Cc1ccc(-n2ncc(C(=O)N3CCN(c4cccc(C)c4)C(C)C3)c2C2CCN(C(=O)OC(C)(C)C)CC2)cc1 (stereo unspecified) | . | -24% | . | -28 | . | 73*
O=C(NCc1nc2ccccc2[nH]1)C1=C[C@@H](c2csc3ccccc23)C[C@@H](OCCCCO)O1 | -2 | 0% | -11% | 32 | 1 | 0
CCCCCCCCCCCCCCCC(=O)NCC(COP(=O)([O-])OCC[N+](C)(C)C)OCC (stereo unspecified) | . | 21µM* | . | . | . | .
SMILES | TRPV1 ag | RGS4 inh | AT treatment | TRPML1 blocker | TRPV1 potentiator | TRPML1 ag
Cc1cc(N2CCCC2)c(F)cc1/C=C\[N+](=O)[O-] | -6 | ? | 9% | -3 | 28 | 52*
Cc1cc(CNC(=O)c2cc(Br)ccc2Cl)nn1C | 9 | -19% | -5% | 8 | -9 | 1
NC(=O)c1ccc2nc(NC(=O)c3ccc(N)cc3)sc2c1 | 1 | 4% | 35µM* | -14 | 1 | -1
c1ccc2c(c1)ccc1ccccc12 | . | 11% | 2% | 7 | . | 1
Cc1ccccc1-c1ccc(/C=C2/SC(N3CCOCC3)=NC2=O)o1 | 84* | -27% | -8% | -3 | -2 | 1
CCOc1ccc(C(=O)Nc2cccc(-n3cnnn3)c2)cc1OCC | -2 | -16%[56.9 µM] | 6% | 6 | -9 | 0
CC(=NNC(=O)c1ccncc1)c1ccccc1O | . | -5% | . | -14 | . | 0
Cc1cc(C2=NNC(=Nc3ccc(S(=O)(=O)N4CCOCC4)cc3)SC2)c(C)n1C | -6 | ? | 32µM* | -12 | 24 | -1
CCN(CC(=O)Nc1ccc2c(c1)OCCO2)C(=O)c1ccccc1Br | . | -9% | 1% | 0 | . | -1
Cc1cc(C)n(-c2nc3sc4c(c3c3nnc(SCC(N)=O)n23)CC(C)(C)OC4)n1 | 0 | 28% | 1% | 5 | 2 | 1
CC(=O)c1ccc(NC(=S)NC(=O)/C=C/c2ccc(F)cc2)cc1 | -5 | -4% | 3.2µM* | 6 | 5 | 0
CCCCN(c1nc2ccccc2nc1Cl)S(=O)(=O)c1ccc(C)cc1 | -5 | 7% | 10µM* | 19 | 7 | 0
COc1ccccc1/C=N/NC(=O)c1ccc2c(c1)OCO2 | 6 | -2% | 9% | 11 | -16 | 0
CCOc1ccc(NC(=O)CSC2=NCCN2)cc1 | 0 | 6% | 9% | -9 | -7 | 0
CCN(CC)Cc1c(O)ccc2cc(-c3nc4ccccc4n3C)c(=O)oc12 | -3 | -14% | 22µM* | -8 | -3 | 15
COCCNC(=O)CCc1c(C)nc2c(c(C)nn2-c2ccc(C)cc2)c1C | 85* | 25% | 37% | -12 | 7 | 1
